Measured values taken from the supplement of paper PMC8728848.
This excerpt belongs to a sample that is enriched for the strongest signals.

Columns and labels:
Assay in all cases: glycan array binding signal (z-score within array); higher = stronger binding
Conditions in all cases: glycan notation: IUPAC condensed, linker removed
Fuc(a1-2)Gal(b1-3)GlcNAc = biological target: Fuc(a1-2)Gal(b1-3)GlcNAc
Summary of the method: (§1)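 Negative Z-scores can be read as non-binding. The Z-score is calculated within each array and then averaged across arrays of one protein sequence at different concentrations or buffers and across linkers. Arrays, 3228 in all, were curated from the Consortium for Functional Glycomics database and kept only where the protein sequence was available.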

[1] = biological target: Fuc(a1-2)Gal(b1-3)GlcNAc(b1-3)[Gal(b1-4)GlcNAc(b1-6)]Gal(b1-4)Glc
Summary of the method: as §1

[2] = biological target: Fuc(a1-2)Gal(b1-4)[Fuc(a1-3)]GlcNAc(b1-2)Man(a1-3)[Fuc(a1-2)Gal(b1-4)[Fuc(a1-3)]GlcNAc(b1-2)Man(a1-6)]Man(b1-4)GlcNAc(b1-4)[Fuc(a1-6)]GlcNAc
Summary of the method: as §1

[3] = biological target: Fuc(a1-2)Gal(b1-4)[Fuc(a1-3)]GlcNAc(b1-3)Gal(b1-4)[Fuc(a1-3)]GlcNAc(b1-3)Gal(b1-4)[Fuc(a1-3)]GlcNAc
Summary of the method: as §1

[4] = biological target: Fuc(a1-2)[Gal(a1-3)]Gal(b1-4)GlcNAc(b1-2)Man(a1-3)[Fuc(a1-2)[Gal(a1-3)]Gal(b1-4)GlcNAc(b1-2)Man(a1-6)]Man(b1-4)GlcNAc(b1-4)GlcNAc
Summary of the method: as §1

[5] = biological target: Fuc(a1-2)[Gal(a1-3)]Gal(b1-4)GlcNAc(b1-6)GalNAc
Summary of the method: as §1

[6] = biological target: Fuc(a1-2)[GalNAc(a1-3)]Gal(b1-4)GlcNAc
Summary of the method: as §1

[7] = biological target: Fuc(a1-3)[Gal(b1-4)]GlcNAc(b1-3)Gal(b1-4)[Fuc(a1-3)]GlcNAc(b1-3)Gal(b1-4)[Fuc(a1-3)]GlcNAc
Summary of the method: as §1

[8] = biological target: Fuc(a1-3)[Gal(b1-4)]GlcNAc6S
Summary of the method: as §1

[9] = biological target: Fuc(a1-3)[Gal3S(b1-4)]GlcNAc
Summary of the method: as §1

[10] = biological target: Fuc(a1-3)[Gal3S(b1-4)]GlcNAc6S
Summary of the method: as §1

[11] = biological target: Fuc(a1-3)[GalNAc(b1-4)]GlcNAc
Summary of the method: as §1

Gal(a1-3)Gal(b1-4)GlcNAc = biological target: Gal(a1-3)Gal(b1-4)GlcNAc
Summary of the method: as §1

[12] = biological target: Gal(a1-3)Gal(b1-4)GlcNAc(b1-6)GalNAc
Summary of the method: as §1

Gal(a1-4)Gal(b1-4)Glc = biological target: Gal(a1-4)Gal(b1-4)Glc
Summary of the method: as §1

Gal(b1-3)GalNAc = biological target: Gal(b1-3)GalNAc
Summary of the method: as §1

Gal(b1-3)GalNAc(b1-3)Gal = biological target: Gal(b1-3)GalNAc(b1-3)Gal
Summary of the method: as §1

[13] = biological target: Gal(b1-3)GlcNAc(a1-3)Gal(b1-4)GlcNAc
Summary of the method: as §1

[14] = biological target: Gal(b1-3)GlcNAc(b1-2)Man(a1-3)[Gal(b1-3)GlcNAc(b1-2)Man(a1-6)]Man(b1-4)GlcNAc(b1-4)[Fuc(a1-6)]GlcNAc
Summary of the method: as §1

[15] = biological target: Gal(b1-3)GlcNAc(b1-3)Gal(b1-4)GlcNAc(b1-3)Gal(b1-4)GlcNAc(b1-2)[Gal(b1-3)GlcNAc(b1-3)Gal(b1-4)GlcNAc(b1-3)Gal(b1-4)GlcNAc(b1-6)]Man(a1-6)[Gal(b1-3)GlcNAc(b1-3)Gal(b1-4)GlcNAc(b1-3)Gal(b1-4)GlcNAc(b1-2)Man(a1-3)]Man(b1-4)GlcNAc(b1-4)[Fuc(a1-6)]GlcNAc
Summary of the method: as §1

[16] = biological target: Gal(b1-3)GlcNAc(b1-6)[Gal(b1-3)]GalNAc
Summary of the method: as §1

[17] = biological target: Gal(b1-3)[Fuc(a1-4)]GlcNAc(b1-2)Man(a1-3)[Gal(b1-3)[Fuc(a1-4)]GlcNAc(b1-2)Man(a1-6)]Man(b1-4)GlcNAc(b1-4)[Fuc(a1-6)]GlcNAc
Summary of the method: as §1

[18] = biological target: Gal(b1-4)GlcNAc(b1-2)[Gal(b1-4)GlcNAc(b1-6)]Man(a1-6)[GlcNAc(b1-4)][Gal(b1-4)GlcNAc(b1-2)Man(a1-3)]Man(b1-4)GlcNAc(b1-4)GlcNAc
Summary of the method: as §1

[19] = biological target: Gal(b1-4)GlcNAc(b1-3)Gal(b1-4)GlcNAc(b1-3)Gal(b1-4)GlcNAc(b1-3)Gal(b1-4)GlcNAc(b1-3)Gal(b1-4)GlcNAc(b1-3)Gal(b1-4)GlcNAc(b1-2)Man(a1-3)[Gal(b1-4)GlcNAc(b1-3)Gal(b1-4)GlcNAc(b1-3)Gal(b1-4)GlcNAc(b1-3)Gal(b1-4)GlcNAc(b1-3)Gal(b1-4)GlcNAc(b1-3)Gal(b1-4)GlcNAc(b1-2)Man(a1-6)]Man(b1-4)GlcNAc(b1-4)GlcNAc
Summary of the method: as §1

[20] = biological target: Gal(b1-4)GlcNAc(b1-3)[Gal(b1-4)GlcNAc(b1-6)]Gal(b1-4)GlcNAc
Summary of the method: as §1

Gal3S(b1-4)Glc6S = biological target: Gal3S(b1-4)Glc6S
Summary of the method: as §1

GalNAc(a1-3)Gal = biological target: GalNAc(a1-3)Gal
Summary of the method: as §1

GalNAc(b1-3)GalNAc = biological target: GalNAc(b1-3)GalNAc
Summary of the method: as §1

GalNAc(b1-4)Gal(b1-4)Glc = biological target: GalNAc(b1-4)Gal(b1-4)Glc
Summary of the method: as §1

[21] = biological target: GalNAc(b1-4)GlcNAc(b1-2)Man
Summary of the method: as §1

Glc(a1-4)Glc = biological target: Glc(a1-4)Glc
Summary of the method: as §1

Glc(a1-6)Glc(a1-6)Glc = biological target: Glc(a1-6)Glc(a1-6)Glc
Summary of the method: as §1

[22] = biological target: GlcNAc(b1-2)[GlcNAc(b1-4)]Man(a1-3)[GlcNAc(b1-4)][GlcNAc(b1-2)[GlcNAc(b1-6)]Man(a1-6)]Man(b1-4)GlcNAc(b1-4)GlcNAc
Summary of the method: as §1

[23] = biological target: GlcNAc(b1-3)Gal(b1-4)GlcNAc(b1-3)Gal(b1-4)GlcNAc(b1-2)Man(a1-3)[GlcNAc(b1-3)Gal(b1-4)GlcNAc(b1-3)Gal(b1-4)GlcNAc(b1-2)Man(a1-6)]Man(b1-4)GlcNAc(b1-4)[Fuc(a1-6)]GlcNAc
Summary of the method: as §1

[24] = biological target: GlcNAc(b1-3)Gal(b1-4)GlcNAc(b1-6)[Gal(b1-3)]GalNAc
Summary of the method: as §1

GlcNAc(b1-3)Man = biological target: GlcNAc(b1-3)Man
Summary of the method: as §1

[25] = biological target: GlcNAc(b1-4)[GlcNAc(b1-6)]GalNAc
Summary of the method: as §1

Kdn(a2-3)Gal(b1-4)Glc = biological target: Kdn(a2-3)Gal(b1-4)Glc
Summary of the method: as §1

[26] = biological target: Man(a1-2)Man(a1-3)[Man(a1-2)Man(a1-6)]Man
Summary of the method: as §1

Man(a1-3)[Man(a1-6)]Man = biological target: Man(a1-3)[Man(a1-6)]Man
Summary of the method: as §1

[27] = biological target: Neu5Ac(a2-3)Gal(b1-3)GlcNAc(b1-3)GalNAc
Summary of the method: as §1

[28] = biological target: Neu5Ac(a2-6)Gal(b1-4)GlcNAc(b1-2)Man(a1-3)Man(b1-4)GlcNAc(b1-4)GlcNAc
Summary of the method: as §1

[29] = biological target: Neu5Ac(a2-6)Gal(b1-4)GlcNAc(b1-2)Man(a1-3)[Neu5Ac(a2-6)Gal(b1-4)GlcNAc(b1-2)Man(a1-6)]Man(b1-4)GlcNAc(b1-4)GlcNAc
Summary of the method: as §1

[30] = biological target: Neu5Ac(a2-8)Neu5Ac(a2-3)Gal(b1-3)GalNAc(b1-4)[Neu5Ac(a2-8)Neu5Ac(a2-3)]Gal(b1-4)Glc
Summary of the method: as §1

[31] = biological target: Neu5Ac(a2-8)Neu5Ac(a2-3)[Gal(b1-3)GalNAc(b1-4)]Gal(b1-4)Glc
Summary of the method: as §1

Neu5Gc(a2-3)Gal(b1-4)Glc = biological target: Neu5Gc(a2-3)Gal(b1-4)Glc
Summary of the method: as §1

B1: OS9 (Arabidopsis thaliana) (protein)
chain: MRGSHHHHHHGMASMTGGQQMGRDLYDDDDKSRLQIFPAHLVGTFSRNNREPKYKIEFLPEDSPFHPGDNLESMVMLDKHGNRFLCYLPKEEKATSGWTSSQQNISTVMMETQQLVKLKTPDELLQPLSEKCLFRQEGWWSYEFCHQKYVRQLHVEDENKIVQEFFLGTFDPEATAAFNQTVSDASTDASQRYHSHVYTNGTTCDLTGSPREVEVRFVCAETRAMVTSITELSTCKYALTVQCPTLCKHPLFQLEKPVSHTIHCNAIPVEEDATRNKEEQAVDESPKMIADS
Question: B1 was tested. Which “glycan array binding signal (z-score)” value (Fuc(a1-2)Gal(b1-3)GlcNAc) did it give?
Answer: -0.466

Question: And the “glycan array binding signal (z-score)” value [1]?
Answer: 2.66

Question: What about the “glycan array binding signal (z-score)” value [2] of the same binder?
Answer: -0.608

Question: And the “glycan array binding signal (z-score)” value [3]?
Answer: 4.22

Question: What about the “glycan array binding signal (z-score)” value [4] of the same binder?
Answer: 3.36

Question: And the “glycan array binding signal (z-score)” value [5]?
Answer: 0.051

Question: And the “glycan array binding signal (z-score)” value [6]?
Answer: -0.828

Question: What about the “glycan array binding signal (z-score)” value [7] of the same binder?
Answer: -0.881

Question: And the “glycan array binding signal (z-score)” value [8]?
Answer: 3.45

Question: And the “glycan array binding signal (z-score)” value [9]?
Answer: 1.51

Question: What about the “glycan array binding signal (z-score)” value [10] of the same binder?
Answer: -0.706

Question: What about the “glycan array binding signal (z-score)” value [11] of the same binder?
Answer: 0.056

Question: What about the “glycan array binding signal (z-score)” value (Gal(a1-3)Gal(b1-4)GlcNAc) of the same binder?
Answer: -0.724

Question: What about the “glycan array binding signal (z-score)” value [12] of the same binder?
Answer: 0.243

Question: And the “glycan array binding signal (z-score)” value (Gal(a1-4)Gal(b1-4)Glc)?
Answer: 2.7

Question: And the “glycan array binding signal (z-score)” value (Gal(b1-3)GalNAc)?
Answer: -0.097

Question: What about the “glycan array binding signal (z-score)” value (Gal(b1-3)GalNAc(b1-3)Gal) of the same binder?
Answer: 3.02

Question: What about the “glycan array binding signal (z-score)” value [13] of the same binder?
Answer: -1.06

Question: What about the “glycan array binding signal (z-score)” value [14] of the same binder?
Answer: -0.157

Question: And the “glycan array binding signal (z-score)” value [15]?
Answer: 2.88

Question: What about the “glycan array binding signal (z-score)” value [16] of the same binder?
Answer: 0.651

Question: What about the “glycan array binding signal (z-score)” value [17] of the same binder?
Answer: 7.5

Question: What about the “glycan array binding signal (z-score)” value [18] of the same binder?
Answer: -0.016

Question: What about the “glycan array binding signal (z-score)” value [19] of the same binder?
Answer: 0.798

Question: What about the “glycan array binding signal (z-score)” value [20] of the same binder?
Answer: 1.43

Question: And the “glycan array binding signal (z-score)” value (Gal3S(b1-4)Glc6S)?
Answer: 0.366

Question: And the “glycan array binding signal (z-score)” value (GalNAc(a1-3)Gal)?
Answer: -0.979

Question: And the “glycan array binding signal (z-score)” value (GalNAc(b1-3)GalNAc)?
Answer: 0.839

Question: What about the “glycan array binding signal (z-score)” value (GalNAc(b1-4)Gal(b1-4)Glc) of the same binder?
Answer: 2.57

Question: And the “glycan array binding signal (z-score)” value [21]?
Answer: 3.58

Question: What about the “glycan array binding signal (z-score)” value (Glc(a1-4)Glc) of the same binder?
Answer: 1.98

Question: And the “glycan array binding signal (z-score)” value (Glc(a1-6)Glc(a1-6)Glc)?
Answer: -0.542

Question: What about the “glycan array binding signal (z-score)” value [22] of the same binder?
Answer: 0.258

Question: What about the “glycan array binding signal (z-score)” value [23] of the same binder?
Answer: -0.144

Question: What about the “glycan array binding signal (z-score)” value [24] of the same binder?
Answer: 0.094

Question: What about the “glycan array binding signal (z-score)” value (GlcNAc(b1-3)Man) of the same binder?
Answer: 0.127

Question: What about the “glycan array binding signal (z-score)” value [25] of the same binder?
Answer: -0.3

Question: And the “glycan array binding signal (z-score)” value (Kdn(a2-3)Gal(b1-4)Glc)?
Answer: 0.473

Question: What about the “glycan array binding signal (z-score)” value [26] of the same binder?
Answer: 0.462

Question: What about the “glycan array binding signal (z-score)” value (Man(a1-3)[Man(a1-6)]Man) of the same binder?
Answer: -0.078

Question: And the “glycan array binding signal (z-score)” value [27]?
Answer: 0.474

Question: And the “glycan array binding signal (z-score)” value [28]?
Answer: 6.74

Question: What about the “glycan array binding signal (z-score)” value [29] of the same binder?
Answer: -0.5

Question: And the “glycan array binding signal (z-score)” value [30]?
Answer: -0.384

Question: And the “glycan array binding signal (z-score)” value [31]?
Answer: 1.47

Question: And the “glycan array binding signal (z-score)” value (Neu5Gc(a2-3)Gal(b1-4)Glc)?
Answer: -1.01
